From PubChem BioAssay (Tox21)
Values joined by “and” are separate entries in the source; they are usually repeats but may differ in a detail not shown here. Identical values can stand only once. Results filed as inconclusive are left out. Active and inactive are the calls of the source. Unless noted, calls come from the whole dose curve; as a rule, active = well fitted curve in the direction sought with a large enough effect in the repeat runs; inconclusive = weak or mixed curves; inactive = no such curve, though single readings can be large; an effect the other way counts as inactive or inconclusive.

Assays:
[1] = qHTS assay to test for compound auto fluorescence at 460 nm (blue) in HEK293 cell free culture (AID 720681); note: % is set by controls: 0 for no effect and ±100 for the full control effect
Method in brief: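 Compounds were added to cell-free DMEM with 10% FBS and fluorescence read directly. The blue channel used 405 nm excitation and 460 nm emission, with triamterene as the reference fluorophore.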

[2] = qHTS assay to test for compound auto fluorescence at 535 nm (green) in HEK293 cell free culture (AID 720682); note: % is set by controls: 0 for no effect and ±100 for the full control effect
Method in brief: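 DMEM + 10% FBS, cell-free; cpd or DMSO pinned in; Ex485/Em535 read; output as fluorescein-equivalent signal.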

[3] = qHTS assay to test for compound auto fluorescence at 590 nm (red) in HEK293 cell free culture (AID 720683); note: % is set by controls: 0 for no effect and ±100 for the full control effect
Method in brief: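 Cell-free wells of DMEM with 10% FBS received compound, and intrinsic fluorescence was read at excitation/emission 540/590 nm. Values expressed as equivalence to Rose Bengal sodium.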

[4] = qHTS assay to test for compound auto fluorescence at 590 nm (red) in HepG2 cell free culture (AID 720684); note: % is set by controls: 0 for no effect and ±100 for the full control effect
Method in brief: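 Rose Bengal sodium served as the reference for red signal. Test compounds were dispensed into serum-containing MEM (10% FBS) without cells, and plates were read at 540/590 nm.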

[5] = qHTS assay to test for compound auto fluorescence at 460 nm (blue) in HepG2 cell free culture (AID 720685); note: % is set by controls: 0 for no effect and ±100 for the full control effect
Method in brief: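 Cell-free plates of MEM plus 10% FBS received 23 nL compound or DMSO vehicle; blue-channel (405/460 nm) intensity scored against triamterene as reference fluorophore.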

[6] = qHTS assay to test for compound auto fluorescence at 535 nm (green) in HepG2 cell free culture (AID 720686); note: % is set by controls: 0 for no effect and ±100 for the full control effect
[7] = qHTS assay to test for compound auto fluorescence at 460 nm (blue) in HepG2 cells (AID 720687); note: % is set by controls: 0 for no effect and ±100 for the full control effect
Method in brief: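 HepG2 cells in MEM with 10% FBS, attached overnight at 37 C, were exposed to compound or DMSO for 1 hr at 37 C, 5% CO2. Blue fluorescence was read at 405/460 nm, with triamterene as reference fluorophore.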

[8] = target: Glucocorticoid receptor (Homo sapiens) (UniProt P04150); assay: qHTS assay to identify small molecule agonists of the glucocorticoid receptor (GR) signaling pathway (AID 720691; active = well fitted activation curve with a large enough effect in the signal ratio in the repeat runs, not every such curve was filed as active; the % refers to the signal ratio; note: % is set by controls: 0 for no effect and ±100 for the full control effect); settings: GR-bla HeLa, beta-lactamase reporter ratio, 18 h; activation: at 62.4 µM (top of the series)
Chain of Glucocorticoid receptor (Homo sapiens) (P04150 whole entry, looked up): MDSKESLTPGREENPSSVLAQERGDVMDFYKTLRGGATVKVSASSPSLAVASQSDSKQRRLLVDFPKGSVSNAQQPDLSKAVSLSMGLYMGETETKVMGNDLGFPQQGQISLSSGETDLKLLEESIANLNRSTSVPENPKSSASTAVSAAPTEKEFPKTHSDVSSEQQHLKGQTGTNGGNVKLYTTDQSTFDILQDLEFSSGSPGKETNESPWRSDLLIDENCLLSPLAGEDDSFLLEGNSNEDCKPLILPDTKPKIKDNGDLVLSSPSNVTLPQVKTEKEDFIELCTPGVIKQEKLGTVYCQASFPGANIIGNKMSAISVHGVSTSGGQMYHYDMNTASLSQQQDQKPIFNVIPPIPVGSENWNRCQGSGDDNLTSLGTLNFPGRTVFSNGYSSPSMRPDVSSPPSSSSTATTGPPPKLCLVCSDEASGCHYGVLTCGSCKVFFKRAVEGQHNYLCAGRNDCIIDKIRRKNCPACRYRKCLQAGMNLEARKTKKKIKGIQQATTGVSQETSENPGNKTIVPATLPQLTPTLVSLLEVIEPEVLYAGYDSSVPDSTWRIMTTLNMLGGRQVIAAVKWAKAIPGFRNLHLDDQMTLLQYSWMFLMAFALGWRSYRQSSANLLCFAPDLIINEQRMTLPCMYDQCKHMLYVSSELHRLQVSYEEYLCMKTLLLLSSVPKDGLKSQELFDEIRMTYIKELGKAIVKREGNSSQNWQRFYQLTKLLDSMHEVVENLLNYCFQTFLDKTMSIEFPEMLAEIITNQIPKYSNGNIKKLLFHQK
Method in brief: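 Compounds in DMSO, alongside positive controls, were added to GR-bla HeLa reporter cells and incubated 18 h at 37 C; GRE-driven beta-lactamase was detected by fluorescence after 2 h with FRET substrate at room temperature.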

[9] = qHTS assay for identifying genotoxic compounds that show differential cytotoxicity against isogenic chicken DT40 cell lines with known DNA damage response pathways - Rev3 mutant cell line (AID 743014); note: nearly all actives have a fitted effect of over 55% in size; note: potency is the fitted concentration of half-maximal effect
[10] = qHTS assay for identifying genotoxic compounds that show differential cytotoxicity against isogenic chicken DT40 cell lines with known DNA damage response pathways - Rad54/Ku70 mutant cell line (AID 743015); note: nearly all actives have a fitted effect of over 60% in size; note: potency is the fitted concentration of half-maximal effect
[11] = qHTS assay to identify small molecule antagonists of the androgen receptor (AR) signaling pathway using the MDA cell line - cell viability counter screen (AID 743041; note: nearly all actives have a fitted effect of over 45% in size; note: potency is the fitted concentration of half-maximal effect)
Method in brief: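 Cytotoxicity counter screen: MDA-kb2 AR-luc cells, compound + R1881, 16 h, 37C, 0% CO2; CellTiter-Fluor added at 15.5 h, fluorescence read after 30 min.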

[12] = target: Androgen receptor (Homo sapiens) (UniProt P10275); assay: qHTS assay to identify small molecule antagonists of the androgen receptor (AR) signaling pathway using the MDA cell line (AID 743042; note: nearly all actives have a fitted effect of over 55% in size; note: potency is the fitted concentration of half-maximal effect)
Chain of Androgen receptor (Homo sapiens) (P10275 whole entry, looked up): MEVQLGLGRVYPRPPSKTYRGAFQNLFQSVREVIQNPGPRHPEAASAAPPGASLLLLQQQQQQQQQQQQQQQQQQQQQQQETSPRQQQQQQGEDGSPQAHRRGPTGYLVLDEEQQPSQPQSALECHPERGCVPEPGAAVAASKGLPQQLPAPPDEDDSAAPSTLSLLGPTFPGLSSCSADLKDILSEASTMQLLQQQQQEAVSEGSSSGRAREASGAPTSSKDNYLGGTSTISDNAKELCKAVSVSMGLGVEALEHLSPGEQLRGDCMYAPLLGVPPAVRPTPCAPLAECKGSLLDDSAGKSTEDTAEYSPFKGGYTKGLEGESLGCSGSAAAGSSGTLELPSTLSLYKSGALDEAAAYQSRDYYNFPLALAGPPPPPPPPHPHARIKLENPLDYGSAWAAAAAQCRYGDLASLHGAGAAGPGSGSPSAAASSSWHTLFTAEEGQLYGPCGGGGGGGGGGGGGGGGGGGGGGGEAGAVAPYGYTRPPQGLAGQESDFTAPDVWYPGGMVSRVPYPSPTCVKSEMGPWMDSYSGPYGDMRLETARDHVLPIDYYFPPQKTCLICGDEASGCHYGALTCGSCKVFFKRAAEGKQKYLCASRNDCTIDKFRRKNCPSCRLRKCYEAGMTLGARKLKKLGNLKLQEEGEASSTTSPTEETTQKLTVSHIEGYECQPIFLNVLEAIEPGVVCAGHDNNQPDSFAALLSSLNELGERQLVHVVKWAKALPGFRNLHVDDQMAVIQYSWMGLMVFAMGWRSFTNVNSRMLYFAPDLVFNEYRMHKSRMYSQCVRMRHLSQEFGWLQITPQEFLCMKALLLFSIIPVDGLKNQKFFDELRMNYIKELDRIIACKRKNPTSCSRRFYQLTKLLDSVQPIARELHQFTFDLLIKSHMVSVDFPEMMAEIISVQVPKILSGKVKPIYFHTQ
Method in brief: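 MDA-kb2 breast carcinoma cells carrying MMTV-luciferase (AR/GR responsive) were co-treated with compounds and the agonist R1881 for 16 h at 37C. Inhibition read as ONE-Glo luminescence; CellTiter-Fluor fluorescence measured in parallel for cytotoxicity.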

[13] = qHTS assay to identify small molecule antagonists of the thyroid receptor (TR) signaling pathway - cell viability counter screen (AID 743064); note: nearly all actives have a fitted effect of over 50% in size; note: potency is the fitted concentration of half-maximal effect
Method in brief: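 Viability of T3-stimulated (1 nM final) GH3.TRE-Luc cells is measured by CellTiter-Fluor fluorescence after 23.5 h compound exposure at 37 °C plus 30 min reagent incubation.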

[14] = qHTS assay for identifying genotoxic compounds that show differential cytotoxicity against isogenic chicken DT40 cell lines with known DNA damage response pathways - wild type cell line (AID 743012); note: nearly all actives have a fitted effect of over 60% in size; note: potency is the fitted concentration of half-maximal effect
Method in brief: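 Viability of DNA repair-proficient chicken DT40 cells was assessed by CellTiter-Glo luminescence following 40 h compound exposure at 37 C/5% CO2.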

[15] = target: Androgen receptor (Homo sapiens) (UniProt P10275); assay: qHTS assay to identify small molecule antagonists of the androgen receptor (AR) signaling pathway (AID 743035; active = well fitted inhibition curve with a large enough effect in the signal ratio in the repeat runs, not every such curve was filed as active; the % refers to the signal ratio; note: potency is the fitted concentration of half-maximal effect)
Method in brief: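 Reporter HEK293 cells were exposed to compounds and R1881 overnight (16 h, 37C); beta-lactamase activity was then quantified by FRET fluorescence.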

[16] = qHTS assay to identify small molecule antagonists of the androgen receptor (AR) signaling pathway - cell viability counter screen (AID 743033; note: nearly all actives have a fitted effect of over 45% in size; note: potency is the fitted concentration of half-maximal effect)
[17] = target: Glucocorticoid receptor (Homo sapiens) (UniProt P04150); assay: qHTS assay to identify small molecule antagonists of the glucocorticoid receptor (GR) signaling pathway (AID 720692; active = well fitted inhibition curve with a large enough effect in the signal ratio in the repeat runs, not every such curve was filed as active; the % refers to the signal ratio; note: potency is the fitted concentration of half-maximal effect)
Method in brief: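 In a 1536-well cell format, compounds were added 4 h after seeding GR-bla HeLa cells, together with dexamethasone at 5 nM final; reporter activity was measured by FRET-substrate fluorescence following 18 h at 37 C.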

[18] = qHTS assay to identify small molecule antagonists of the glucocorticoid receptor (GR) signaling pathway - cell viability counter screen (AID 720693); note: potency is the fitted concentration of half-maximal effect; nearly all actives have a fitted effect of over 55% in size

CCC(C)c1cc([N+](=O)[O-])cc([N+](=O)[O-])c1OC(=O)OC(C)C (stereo unspecified)
active: Potency [9] 48.6 µM | Potency [10] 30.6 µM | Potency [11] 54.5 µM | Potency [12] 27.3 µM | Potency [13] 48.6 µM
inactive: Potency [1] | Potency [2] | Potency [3] | Potency [4] | Potency [5] | Potency [6] | Potency [7] | Potency [8]

O=C1c2c(O)ccc(O)c2C(=O)c2c(NCCNCCO)ccc(NCCNCCO)c21
inactive: fluorescence, % of fluorescent control [1] -0.133% [at 18.6 µM] | activity change [2] -0.248% [at 18.6 µM, stronger effect = higher value] | fluorescence, % of fluorescent control [3] -0.213% [at 18.6 µM] | fluorescence, % of Rose Bengal [4] -0.463% [at 18.6 µM] | fluorescence, % of fluorescent control [5] -0.123% [at 18.6 µM] | fluorescence, % of fluorescein control [6] -0.22% [at 18.6 µM] | fluorescence, % of fluorescent control [7] -0.0158% [at 18.6 µM]
active: Potency [14] 0.0072 µM | Potency [9] 0.0101 µM | Potency [15] 0.512 µM | Potency [11] 9.43 µM | Potency [12] 5.07 µM | Potency [13] 0.569 µM

Cc1c(C(=O)O)cccc1[N+](=O)[O-]
active: Potency [14] 62.1 µM
inactive: Potency [1] | Potency [2] | Potency [3] | Potency [4] | Potency [5] | Potency [6] | Potency [7] | Potency [15] | Potency [11] | Potency [13]

CC(C)(c1cc(Br)c(O)c(Br)c1)c1cc(Br)c(O)c(Br)c1
inactive: Potency [1] | Potency [3] | Potency [4] | Potency [5] | Potency [6] | Potency [7] | Potency [11]
active: Potency [14] 57.9 µM | Potency [9] 60.9 µM and 64.9 µM | Potency [10] 51.6 µM | Potency [16] 54.8 µM | Potency [13] 27.2 µM

COc1cc(C(=O)NS(=O)(=O)c2ccccc2C)ccc1Cc1cn(C)c2ccc(NC(=O)OC3CCCC3)cc12
inactive: Potency [1] | Potency [2] | Potency [3] | Potency [4] | Potency [5] | Potency [6] | Potency [7] | Potency [8] | Potency [16] | Potency [11]
active: Potency [17] 12 µM | Potency [13] 29.8 µM

C(=C/c1ccccc1)/c1ccccc1
inactive: Potency [1] | Potency [2] | Potency [3] | Potency [4] | Potency [5] | Potency [6] | Potency [7] | Potency [14] | Potency [9] | Potency [10] | Potency [16] | Potency [11] | Potency [13]

O=C(c1ccccc1)c1cc(Cl)ccc1O
inactive: Potency [1] | Potency [2] | Potency [3] | Potency [4] | Potency [5] | Potency [6] | Potency [7] | Potency [8] | Potency [17] | Potency [14] | Potency [9] | Potency [10] | Potency [11]

O=C(O)c1cccc(Cl)n1
inactive: Potency [1] | Potency [3] | Potency [4] | Potency [5] | Potency [6] | Potency [7] | Potency [16] | Potency [15] | Potency [11] | Potency [12] | Potency [13]
active: Potency [14] 19.3 µM | Potency [9] 61.1 µM | Potency [10] 61.1 µM

Oc1ccc(-c2ccc(O)cc2)cc1
inactive: Potency [1] | Potency [3] | Potency [4] | Potency [5] | Potency [6] | Potency [7] | Potency [8] | Potency [16] | Potency [11] | Potency [13]
active: Potency [9] 17.3 µM | Potency [10] 24.5 µM

C=C(C)C(=O)OCCC[Si](Cl)(Cl)Cl
inactive: Potency [1] | Potency [2] | Potency [3] | Potency [4] | Potency [5] | Potency [6] | Potency [7] | Potency [9] | Potency [10] | Potency [16] | Potency [11] | Potency [13]

O=C1Nc2ccc(Cl)cc2[C@@](C#CC2CC2)(C(F)(F)F)O1
inactive: Potency [1] | Potency [2] | Potency [3] | Potency [4] | Potency [5] | Potency [6] | Potency [7] | Potency [11]
active: Potency [17] 23.9 µM | Potency [14] 26.6 µM | Potency [9] 26.6 µM | Potency [10] 21.1 µM | Potency [13] 29.8 µM

O=C(Nc1ccc(Cl)c(Cl)c1)c1cc(Cl)cc(Cl)c1O
active: Potency [14] 6.11 µM | Potency [9] 4.86 µM | Potency [10] 4.86 µM | Potency [16] 1.95 µM | Potency [11] 12.2 µM | Potency [13] 4.86 µM
inactive: Potency [1] | Potency [2] | Potency [3] | Potency [4] | Potency [6] | Potency [7]

CCO[Si](CCCSSSSCCC[Si](OCC)(OCC)OCC)(OCC)OCC
inactive: Potency [1] | Potency [3] | Potency [4] | Potency [5] | Potency [6] | Potency [7] | Potency [17] | Potency [11]
active: Potency [9] 61.2 µM | Potency [10] 38.6 µM

Cc1oc(-c2ccccc2)nc1CCOc1ccc(C[C@H](Nc2ccccc2C(=O)c2ccccc2)C(=O)O)cc1
inactive: Potency [1] | Potency [3] | Potency [4] | Potency [5] | Potency [6] | Potency [7] | Potency [16]
active: Potency [18] 38.9 µM | Potency [9] 61.1 µM | Potency [10] 54.5 µM | Potency [11] 61.1 µM | Potency [13] 27.3 µM

CN(C)CCCN1c2ccccc2Sc2ccc(C(F)(F)F)cc21
active: Potency [14] 7.5 µM | Potency [9] 8.41 µM | Potency [10] 11.9 µM | Potency [13] 9.44 µM
inactive: Potency [1] | Potency [2] | Potency [3] | Potency [4] | Potency [5] | Potency [6] | Potency [7]

C=C(c1ccc(C(=O)O)cc1)c1cc2c(cc1C)C(C)(C)CCC2(C)C
inactive: Potency [1] | Potency [2] | Potency [3] | Potency [4] | Potency [5] | Potency [6] | Potency [7] | Potency [16] | Potency [11]
active: Potency [17] 9.77 µM | Potency [9] 77 µM | Potency [10] 68.6 µM | Potency [13] 11.9 µM and 13.7 µM
